Measurements as given in PubChem BioAssay (Tox21).
Results filed as inconclusive are left out. Calls of active or inactive are those of the source. Unless noted, calls come from the whole dose curve; as a rule, active = well fitted curve in the direction sought with a large enough effect in the repeat runs; inconclusive = weak or mixed curves; inactive = no such curve, though single readings can be large; an effect the other way counts as inactive or inconclusive.

Assays:
[1] = qHTS assay to identify small molecule agonists of the hypoxia (HIF-1) signaling pathway (AID 1224846; active = well fitted activation curve with a large enough effect in the signal ratio in the repeat runs, not every such curve was filed as active; the % refers to the signal ratio)
How it was run: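 HRE-bla ME-180 beta-lactamase reporter cells in medium with 0.5% dialyzed FBS, pre-incubated 5 h then exposed to compounds 17 h at 37C, 5% CO2; reporter induction read with CCF4-AM FRET substrate.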

[2] = qHTS assay to identify small molecule agonists of H2AX - cell viability counter screen (AID 1224847; calls by dose curve; note: nearly all actives have a fitted effect of over 30% in size; note: potency is the fitted concentration of half-maximal effect)
How it was run: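 Compounds tested at 15 concentrations were incubated 3 hr at 37C with wild-type CHO-K1 cells; cellular ATP-based luminescence (CellTiter-Glo) indicated viability.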

[3] = qHTS assay to identify small molecule antagonists of the estrogen related receptor (ERR) signaling pathway from Tox21 library (AID 1224848); note: nearly all actives have a fitted effect of over 50% in size; note: potency is the fitted concentration of half-maximal effect
How it was run: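 Luminescent reporter read-out (ONE-Glo) from NTP's ERR cell line after 18 h treatment at 37 C with DMSO-dissolved Tox21 compounds; cells pre-plated 6 h beforehand at 2,000 per well.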

[4] = qHTS assay to identify small molecule agonists of the estrogen related receptor (ERR) signaling pathway from Tox21 library (AID 1224849; calls by dose curve; note: nearly all actives have a fitted effect of over 15% in size); conditions: ERR reporter cell line, ONE-Glo luciferase, 18 h; at 92.4 µM (top of the series) unless noted
How it was run: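 ERR reporter cells (NTP line) pre-incubated 6 hours at 37 C, then exposed to compounds for 18 hours at 37 C. ONE-Glo luciferase luminescence was read after 30 minutes at room temperature.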

[5] = qHTS RealTime-Glo MT Cell Viability Assay in HEK293 cells - 32 hour (AID 1224868); note: nearly all actives have a fitted effect of over 50% in size; note: potency is the fitted concentration of half-maximal effect
How it was run: (§1)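 HEK293 cells seeded with NanoLuc/prosubstrate reagent, rested 5 h at 37 C, then dosed and kept at 37 C up to 40 h. Nonlytic real-time luminescence from viable cells read at 0, 8, 16, 24, 32 and 40 h.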

[6] = A CellTox Green Cytotoxicity Assay to monitor cytotoxicity in HEK293 cells - 0 hour (AID 1224869); note: nearly all actives have a fitted effect of over 50% in size
How it was run: (§2)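 HEK293 cells, 600/well, were preincubated 5 hours and then exposed to compounds at 37 C for up to 40 hours. A cell-impermeant cyanine dye staining dead-cell DNA was read by fluorescence at 0, 8, 16, 24, 32 and 40 h time points.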

[7] = qHTS RealTime-Glo MT Cell Viability Assay in HepG2 cells - 40 hour (AID 1224870); note: nearly all actives have a fitted effect of over 50% in size
How it was run: (§3)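 HepG2 cells (600/well) mixed with RealTime-Glo MT reagent, settled 5 h at 37 C/5% CO2 before compound addition. Nonlytic NanoLuc luminescence from viable-cell prosubstrate reduction read repeatedly during 40 h treatment at 37 C.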

[8] = qHTS RealTime-Glo MT Cell Viability Assay in HEK293 cells - 16 hour (AID 1224872); note: nearly all actives have a fitted effect of over 50% in size; note: potency is the fitted concentration of half-maximal effect
How it was run: as §1

[9] = qHTS RealTime-Glo MT Cell Viability Assay in HepG2 cells - 8 hour (AID 1224873); note: nearly all actives have a fitted effect of over 55% in size
How it was run: as §3

[10] = qHTS RealTime-Glo MT Cell Viability Assay in HEK293 cells - 40 hour (AID 1224874); conditions: RealTime-Glo luminescence; max response: stronger effect = lower value; note: nearly all actives have a fitted effect of over 50% in size
How it was run: (§4)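 600 cells/well were plated with the nonlytic NanoLuc/prosubstrate reagent, pre-incubated 5 h, then given 23 nL of compound in DMSO. Incubation at 37 C for 40 h, with luminescence from viable-cell-reduced substrate read repeatedly from 0 h.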

[11] = A CellTox Green Cytotoxicity Assay to monitor cytotoxicity in HEK293 cells - 24 hour (AID 1224875); note: nearly all actives have a fitted effect of over 45% in size; note: potency is the fitted concentration of half-maximal effect
How it was run: as §2

[12] = A CellTox Green Cytotoxicity Assay to monitor cytotoxicity in HepG2 cells - 16 hour (AID 1224876); note: nearly all actives have a fitted effect of over 45% in size
How it was run: (§5)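 HepG2 cells, 600/well, preincubated 5 h with CellTox Green dye, then exposed to Tox21 compounds in DMSO at 37 C for up to 40 h. Dead-cell DNA fluorescence read at the indicated time point.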

[13] = A CellTox Green Cytotoxicity Assay to monitor cytotoxicity in HepG2 cells - 24 hour (AID 1224878); note: nearly all actives have a fitted effect of over 45% in size
How it was run: as §5

[14] = qHTS RealTime-Glo MT Cell Viability Assay in HEK293 cells - 0 hour (AID 1224880); note: top concentration of the series differs between compounds; nearly all actives have a fitted effect of over 45% in size
How it was run: as §4

[15] = A CellTox Green Cytotoxicity Assay to monitor cytotoxicity in HEK293 cells - 32 hour (AID 1224881); note: nearly all actives have a fitted effect of over 40% in size; note: potency is the fitted concentration of half-maximal effect
How it was run: as §2

[16] = qHTS RealTime-Glo MT Cell Viability Assay in HepG2 cells - 24 hour (AID 1224867); note: nearly all actives have a fitted effect of over 50% in size
How it was run: (§6)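 HepG2 cells (600/well) were dispensed with RealTime-Glo reagents, incubated 5 h at 37 °C, then treated with compounds in DMSO for up to 40 h. Nonlytic NanoLuc luminescence reflecting viable cells was read at each stated time point.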

[17] = A CellTox Green Cytotoxicity Assay to monitor cytotoxicity in HEK293 cells - 40 hour (AID 1224871); note: nearly all actives have a fitted effect of over 45% in size; note: potency is the fitted concentration of half-maximal effect
How it was run: as §2

[18] = qHTS RealTime-Glo MT Cell Viability Assay in HepG2 cells - 32 hour (AID 1224877); note: nearly all actives have a fitted effect of over 55% in size
How it was run: as §6

[19] = A CellTox Green Cytotoxicity Assay to monitor cytotoxicity in HepG2 cells - 40 hour (AID 1224879); note: nearly all actives have a fitted effect of over 40% in size
How it was run: as §5
% is set by controls: 0 for no effect and ±100 for the full control effect.

CCCCOCN(C(=O)CCl)c1c(CC)cccc1CC
inactive: outcome [1] | activity change, positive = activation [4] -62.9% | Potency [5] | Potency [6] | Potency [7] | Potency [8] | Potency [9] | max response [10] -10.8% | Potency [11] | Potency [12] | Potency [13] | Potency [14] | Potency [15]
active: Potency [2] 101 µM | Potency [3] 27.3 µM

Cc1ccc(OP(=O)(Oc2ccccc2)Oc2ccccc2)cc1
inactive: outcome [1] | activity change, positive = activation [4] -20.3% | Potency [16] | Potency [5] | Potency [6] | Potency [7] | Potency [17] | Potency [8] | Potency [9] | max response [10] -19.8% | Potency [11] | Potency [12] | Potency [18] | Potency [13] | Potency [19] | Potency [14] | Potency [15]

O=[N+]([O-])c1ccc(Oc2ccc(C(F)(F)F)cc2[N+](=O)[O-])cc1
inactive: outcome [1] | Potency [2] | activity change, positive = activation [4] -23.5% | Potency [16] | Potency [7] | Potency [17] | Potency [12] | Potency [18] | Potency [13] | Potency [19] | Potency [14] | Potency [15]
active: Potency [5] 19.5 µM | Potency [8] 19.5 µM

N#C/C=C/c1ccccc1
inactive: outcome [1] | Potency [2] | Potency [16] | Potency [5] | Potency [6] | Potency [7] | Potency [17] | Potency [8] | Potency [9] | max response [10] -0.121% | Potency [11] | Potency [12] | Potency [18] | Potency [13] | Potency [19] | Potency [14] | Potency [15]

CC(=O)c1ccc(-c2ccccc2)cc1
inactive: outcome [1] | Potency [2] | Potency [16] | Potency [5] | Potency [6] | Potency [7] | Potency [8] | Potency [9] | max response [10] -11.1% | Potency [11] | Potency [12] | Potency [18] | Potency [13] | Potency [19] | Potency [14] | Potency [15]

ClC1=C(Cl)[C@]2(Cl)[C@@H]3[C@@H](Cl)[C@@H](Cl)C[C@@H]3[C@@]1(Cl)C2(Cl)Cl
inactive: outcome [1] | Potency [2] | Potency [3] | activity change, positive = activation [4] 0.0857% | Potency [16] | Potency [5] | Potency [6] | Potency [7] | Potency [17] | Potency [8] | Potency [9] | max response [10] 15.9% | Potency [12] | Potency [18] | Potency [13] | Potency [19] | Potency [14] | Potency [15]

CCCCCCCCCCCCBr
inactive: outcome [1] | Potency [2] | Potency [16] | Potency [5] | Potency [7] | Potency [8] | Potency [9] | max response [10] -12.1% | Potency [12] | Potency [18] | Potency [13] | Potency [19] | Potency [14] | Potency [15]

CCSC(C)CC1CC(=O)C(/C(CC)=N/OC/C=C/Cl)=C(O)C1 (centres undefined)
inactive: outcome [1] | Potency [2] | Potency [3] | activity change, positive = activation [4] -10.8% [at 42.5 µM] | Potency [16] | Potency [5] | Potency [6] | Potency [7] | Potency [17] | Potency [8] | Potency [9] | Potency [12] | Potency [18] | Potency [13] | Potency [19] | Potency [14] | Potency [15]

CCOP(=S)(OCC)SCS(=O)(=O)C(C)(C)C
inactive: outcome [1] | Potency [2] | Potency [16] | Potency [5] | Potency [6] | Potency [7] | Potency [8] | Potency [9] | max response [10] -15.1% | Potency [11] | Potency [12] | Potency [13] | Potency [19] | Potency [14] | Potency [15]

CC(=O)c1cc(C(C)(C)C)cc2c1CCC2(C)C
active: Potency [17] 38.9 µM | Potency [11] 38.9 µM | Potency [15] 38.9 µM
inactive: outcome [1] | Potency [3] | activity change, positive = activation [4] -2.02% | Potency [16] | Potency [5] | Potency [6] | Potency [7] | Potency [9] | max response [10] -21.2% | Potency [18] | Potency [14]

C=CC(=O)N(C)C
inactive: outcome [1] | Potency [2] | Potency [3] | activity change, positive = activation [4] -4.19% | Potency [16] | Potency [5] | Potency [17] | Potency [8] | Potency [9] | max response [10] -0.539% | Potency [12] | Potency [13] | Potency [19] | Potency [14] | Potency [15]

O=C(Cl)c1ccc(Cl)cc1
inactive: outcome [1] | Potency [2] | Potency [16] | Potency [6] | Potency [9] | Potency [11] | Potency [12] | Potency [18] | Potency [13] | Potency [19] | Potency [14] | Potency [15]

COc1ccc(/C(=C/C(=O)N2CCOCC2)c2ccc(Cl)cc2)cc1OC
inactive: outcome [1] | Potency [2] | Potency [3] | activity change, positive = activation [4] -10.9% | Potency [16] | Potency [6] | Potency [17] | Potency [8] | Potency [9] | Potency [11] | Potency [12] | Potency [13] | Potency [19] | Potency [14] | Potency [15]
